Screening results deposited in PubChem by several laboratories.
CYP2C9 activ – human CYP2C9 activators, primary screen, biochemical, luminescence; Cytochrome P450 2C9 (Homo sapiens), P11712; recombinant CYP2C9, luciferin-H conversion; stronger effect = higher value; factor 1 = untreated enzyme, 0 = blocked; activation factor at 5 µM; hit rate 1.4% among 96,000; AID 1024, 2008;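 active means activation factor of 2 or more for CYP2C9 at a 5 µM dose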;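 further: 0 = sulfaphenazole-blocked wells and 1 = vehicle-only wells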
CYP2C9 inhib – blockers of cytochrome P450 2C9 activity – biochemical, luminescence, ADME assay, primary screen. hit rate 20% among 96,000. inhibition, % at 5 µM. AID 777, 2007. CYP2C9 Supersomes, luciferin-H conversion. P11712;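 active means blocking of liver enzyme CYP2C9 beyond about 50% at 5 µM, limit read from the data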
CYP2C19 act – human CYP2C19 activators, primary screen, biochemical, luminescence; 96,000 tested, under 10 active; recombinant CYP2C19, luciferin-H EGE luminescence; stronger effect = higher value; 0 = fully inhibited enzyme, 1 = untreated enzyme; activation factor at 5 µM; Cytochrome P450 2C19 (Homo sapiens), P33261;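 active means activation factor of at least 2 at 5 µM in the primary screen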;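 further: 0 = wells with 2.5 mM tranylcypromine and 1 = vehicle-only wells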
Target sequence (P33261 whole entry, looked up): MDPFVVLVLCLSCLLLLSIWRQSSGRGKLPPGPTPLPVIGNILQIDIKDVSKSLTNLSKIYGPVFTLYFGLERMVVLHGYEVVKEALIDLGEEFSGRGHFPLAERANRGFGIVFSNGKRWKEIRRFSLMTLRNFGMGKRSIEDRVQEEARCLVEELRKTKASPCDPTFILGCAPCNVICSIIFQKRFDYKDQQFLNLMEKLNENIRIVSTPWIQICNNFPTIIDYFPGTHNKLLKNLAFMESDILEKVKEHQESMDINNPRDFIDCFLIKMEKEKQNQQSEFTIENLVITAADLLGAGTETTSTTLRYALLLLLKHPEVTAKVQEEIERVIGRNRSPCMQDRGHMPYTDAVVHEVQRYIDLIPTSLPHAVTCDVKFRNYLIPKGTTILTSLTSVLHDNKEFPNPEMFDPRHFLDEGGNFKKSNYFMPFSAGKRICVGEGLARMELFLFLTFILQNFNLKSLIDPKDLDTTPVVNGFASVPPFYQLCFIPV
Measles CPE – compounds protecting cells from measles virus cytopathic effect, primary screen, measles RdRp inhibitor project, single point, MLSMR library, absorbance. Measles virus-infected cells, CPE protection. protection (pct of control), % at 4 µM. hit rate 1.5% among 140,000. AID 841, 2007; in the data active means protection mostly above about 24%, no sharp cut-off; inactive means mostly below about 26%
CYP2C19 inh – blockers of cytochrome P450 2C19 activity – biochemical, luminescence, ADME assay, primary screen. P33261. CYP2C19 Supersomes, luciferin-H EGE luminescence, 30 min. inhibition, % at 5 µM. hit rate 21% among 96,000. AID 778, 2007;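 active means CYP2C19 inhibition above a set limit at 5 µM in the primary screen, cut at about 50% in these data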;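 further: plate controls were negative control wells for no effect and 2.5 mM tranylcypromine positive control for full effect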
Starred values were filed as active, the others as inactive; nt = no result given. This is a sample that favours compounds with a hit; in the whole collection about 22% have one here.

SMILES	CYP2C9 activ	CYP2C9 inhib	CYP2C19 act	Measles CPE	CYP2C19 inh
COc1ccc(/C=C(/NC(=O)c2ccccc2)c2nc3ccccc3[nH]2)cc1OC	1	4	0.8	3	17
CC1(C(=O)O)CCC(C(=O)NCCc2ccccc2)C1(C)C (configuration not stated)	1.1	-10	1	24	-1
CCOC(=O)N1CCN(C(=O)CN(c2cccc(C)c2)S(=O)(=O)c2ccccc2)CC1	0.3	72*	0.5	3	48
CCOCCc1nnc(NC(=O)CSc2ccccc2)s1	0.9	15	0.8	7	19
CCN(CCCNC(=O)CCCn1c(=O)[nH]c2ccccc2c1=O)c1cccc(C)c1	0.4	62*	0.5	41	48
CCOc1ccc(NS(=O)(=O)c2ccc3[nH]c(=O)oc3c2)cc1	0.1	87*	0.1	4	88*
O=C(O)CCc1c(C(=O)O)[nH]c2ccccc12	0.5	54*	0.9	2	6
c1coc(-c2nnc(SCc3cn4ccccc4n3)o2)c1	1	-2	0.5	4	46
CCOC(=O)c1ccc(N2C(=O)CC(NC3CCN(C(=O)c4cccc(Cl)c4)CC3)C2=O)cc1 (configuration not stated)	0.7	33	0.7	1	34
CCOC(=O)C(C(=O)Nc1nccs1)C1CCCCC1 (configuration not stated)	0.2	77*	0.3	4	69*
Cc1c(C#N)c(N=CN(C)C)c(C(=O)c2ccc(Br)cc2)n1-c1ccccc1	0.8	22	0.8	7	20
CCc1ccc(NC(=O)CN(c2cccc(C)c2)S(C)(=O)=O)cc1	0.6	39	0.6	3	42
COCCNC(=O)c1cc2c(=O)n3cccc(C)c3nc2n(Cc2ccncc2)c1=N	0.6	39	0.5	11	51*
CCN1CCN(Cc2cc(=O)oc3cc4c(cc23)CCC4)CC1	0.8	18	0.6	6	38
CCC(=O)N(Cc1cc2ccc(C)cc2n2nnnc12)C1CCCCC1	nt	nt	nt	6	nt
COC(=O)C(NNc1ccccc1)(NC(=O)c1cccc(F)c1)C(F)(F)F (configuration not stated)	0.2	84*	0.2	32	83*
Cc1ccc2c(c1)c1c3n2CCN(C(=O)Cn2c(-c4ccccc4)noc2=O)C3CCC1 (configuration not stated)	0.5	50*	0.9	7	9
CC1(C)Cc2c(c(N3CCOCC3)nc3sc4c(NCc5ccccc5)nnnc4c23)CS1	0	98*	0.4	3	57*
CCOc1ccccc1N1CCN(C(=O)c2ccccc2)CC1	1.1	-6	0.8	8	23
CCOc1ccc(NC(=O)CSc2nnc(-c3ccoc3C)n2CC2CCCO2)cc1 (configuration not stated)	nt	nt	nt	6	nt
COC(=O)c1sc(N)c(C(=O)OC)c1COC(=O)CCNS(=O)(=O)c1ccc(C)cc1	nt	nt	nt	7	nt
Cc1c(Cc2ccccc2)c(=O)oc2cc(OC(=O)c3ccccc3)ccc12	0.6	40	0.4	8	60*
C=CCCCCCCCCc1nc(=S)[nH][nH]1	0.5	50*	0.5	16	46
Cc1cccc(OCC(=O)NNc2c3ccccc3nc3ccccc23)c1	2*	-95	1	2	5
NC(=O)c1ccsc1NC(=O)c1nc(-c2ccccc2)n(-c2ccccc2)n1	0.4	61*	0.7	12	30
SMILES	CYP2C9 activ	CYP2C9 inhib	CYP2C19 act	Measles CPE	CYP2C19 inh
CC(C)[C@H](NC(=O)c1cccc(S(=O)(=O)N2CCOCC2)c1)C(=O)Nc1nc2ccccc2s1	nt	nt	nt	16	nt
CCN(CC)S(=O)(=O)c1ccc2c(c1)nc(SCC(N)=O)n2-c1ccc(OC)cc1	0.5	49	0.7	18	30
CCCCn1nnc(NC(=S)NC(=O)c2cccs2)n1	nt	nt	nt	30	nt
Brc1ccc(-c2nnc3n2C2(CCCC2)Cc2ccccc2-3)o1	nt	nt	nt	26	nt
CCCCOCCCNc1ncnc2c1[nH]c1ccccc12	0.3	66*	0.5	16	52*
O=C1c2ccccc2C(=O)N1CCCc1nc2ccccc2c(=O)n1Cc1ccco1	0.9	14	0.9	8	7
Cc1ccc(NC(=O)Cn2cccc2)c(Br)c1	1	0	0.7	16	31
COc1ccc(-n2c(C)cc(C(=O)NC3CCCCC3)c2C)cc1	0.9	11	1	8	0
COc1ccc(NC(=O)C23CC4CC(C2)CC(c2ccc(C)cc2)(C4)C3)cc1	nt	nt	nt	25	nt
COC(=O)[C@@]1(Cc2ccc(F)cc2)[C@H]2c3cc(C(=O)N4CCCC4)n(CCc4c[nH]c5ccc(OC)cc45)c3C[C@H]2CN1C(=O)c1ccccc1	nt	nt	nt	2	nt
CCOC(=O)C(C)Oc1cccc2c(=O)n(CC(=O)N3CCN(C(=O)OCC)CC3)ccc12 (configuration not stated)	0.7	28	0.9	7	13
CCCN1CCN(CCCNC(=O)c2cc3c(=O)n(C)c4ccccc4c3n2C)CC1	0.3	67*	1.1	6	-14
COC(=O)c1[nH]c2c(c1C)C(=O)CC(c1cccs1)C2 (configuration not stated)	0.6	38	0.6	11	44
O=C(CCCCn1c(=O)[nH]c2ccccc2c1=O)N1CCN(c2cccc(C(F)(F)F)c2)CC1	0.5	49	0.4	10	62*
CCOC(=O)C(C)Sc1nc(-c2cccs2)ccc1C#N (configuration not stated)	0	96*	0.1	5	91*
O=C(Nc1ccccc1)N(C1=NCCC1)c1ccc(OC(F)F)cc1	0.2	79*	0.5	3	50*
COc1ccc(-c2cc3nc(C)c(CCC(=O)NCc4ccco4)c(C)n3n2)c(OC)c1	nt	nt	nt	19	nt
Cc1ccccc1Cn1nc(C)c(NC(=O)c2noc3c2CCc2ccccc2-3)c1C	0.2	79*	0.4	17	58*
CC(=O)c1c(COC(=O)c2ccco2)nc2ccccc2[n+]1[O-]	0.4	63*	0.4	nt	60*
C=CCn1c(SCc2cc(=O)n3ccsc3n2)nc2sc(C)c(C)c2c1=O	0.8	19	1	nt	0
COC(=O)c1ccc(-c2nc(O)c3cnccn23)cc1	0.5	49	0.5	19	51*
CC(Oc1ccccc1Cl)c1nnc(N)s1 (configuration not stated)	1.2	-22	1	17	-2
COc1ccc(NCc2nnc(SCC(=O)Nc3cc(C(F)(F)F)ccc3Cl)o2)cc1	0.2	80*	0.2	14	82*
NC(=S)NNC(=O)Nc1ccc(Cl)c(Cl)c1	nt	nt	nt	6	nt
Cc1ccc(N(CC(O)COCc2ccco2)S(=O)(=O)c2ccc(C)cc2)cc1 (configuration not stated)	0.1	88*	0.1	46*	94*
SMILES	CYP2C9 activ	CYP2C9 inhib	CYP2C19 act	Measles CPE	CYP2C19 inh
Cc1nn(CC(=O)Nc2ccc(Cl)cn2)c(C)c1Br	nt	nt	nt	4	nt
CCOC(=O)CSc1nnc(-c2ccco2)n1-c1ccc(C)cc1	1.6	-60	1	38*	3
O=S(=O)(c1cc(Cl)ccc1Cl)N1CC2CCCN2c2ccc(C(F)(F)F)cc21 (configuration not stated)	0.2	82*	0.8	16	17
COc1cc(-n2c(C)nc3cc(C(=O)N4CCOCC4)ccc32)cc(OC)c1OC	1.1	-13	1.1	7	-14
O=c1cc(O)nc(SC23CC4CC(CC(C4)C2)C3)[nH]1	1	0	1.1	9	-6
COc1ccccc1NC(=O)CN1CCN(CC(=O)Nc2ccc(OCc3ccccc3)cc2)CC1	0.2	79*	0.1	15	87*
Oc1ccc(CNC2CCCCC2)cc1	1.1	-13	1	16	-4
C/C(NC(=O)c1cccs1)=C1\C(=O)C[C@@H]2[C@H]1C2(C)C	0.8	17	0.6	12	39
